Laboratory results reported in PubChem BioAssay.
Calls of active or inactive are those of the source. Unless noted, no stated cut-off is given here; in the data, active means inhibition above about 33%; inactive means the rest. Numbered stars: 1 amine (or outer) side, 2 acyl side, 3 side chain; on linkers, the order of the positions; unused ones are H or OH. Bridge positions count the residues as written; N and C are the ends. Square brackets hold non-standard residues; d marks the D form. Peptide text beside a SMILES is read from it. ξ: configuration not given here. X1 = CC[C@H](CCC[C@@H](O)[C@@H](C)C(=O)O[C@H](C)[C@@H](C)C/C=C(C)/C(=C\C(=O)[*:1])OC)O[*:2]; NMeξIle = CC[C@H](C)C(NC)C(=O)O; NMeV = CN[C@H](C(=O)O)C(C)C; NMeS = CN[C@@H](CO)C(=O)O

What was measured:
[1] = molecular target: Nuclear receptor coactivator 3 (Homo sapiens) (UniProt Q9Y6Q9); assay: SRC3 coactivator transcriptional activity inhibitors, confirmation, cell-based, luminescence, quadruplicate (AID 588792;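 active means mean inhibition over 43.08%, the solvent-only control mean plus 3 SD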;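 further: 0% = DMSO treated cells and 100% = gossypol at 36 µM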); conditions: HEK293 GAL4-SRC3 luciferase reporter, at 3.6 µM, active compounds read high
[2] = system: transactivating tegument protein VP16 (Human herpesvirus 1), Gal4-VP16 luciferase reporter; assay: VP16 transactivation inhibitors, counter-screen for SRC3 inhibitor project, cell-based, luminescence, high throughput (AID 588794; in the data active means inhibition above about 30%); conditions: mammalian cells, VP16-driven luciferase reporter luminescence; at 3.6 µM; active compounds read high
[3] = molecular target: Nuclear receptor coactivator 1 (Homo sapiens) (UniProt Q15788); assay: SRC1 coactivator transcriptional activity inhibitors, confirmation, cell-based, luminescence, quadruplicate (AID 588820;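 active means mean inhibition above 46.68%, the untreated control wells mean plus 3 SD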;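 further: 0% = DMSO wells and 100% = gossypol 36 µM treated wells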); conditions: HEK293 GAL4-SRC1 luciferase reporter, at 3.6 µM, active compounds read high
[4] = VP16 transactivation inhibitors, counter-screen for SRC1 inhibitor project, cell-based, luminescence, high throughput (AID 588824; in the data active means inhibition above about 25%); conditions: cell-based VP16 transactivation luciferase luminescence; at 3.6 µM; active compounds read high
[5] = StAR promoter reporter inhibitors, counter-screen for LRH-1 inverse agonist project, cell-based, luminescence, high throughput (AID 651611; in the data active means inhibition above about 28%); conditions: StAR promoter luciferase reporter counterscreen, at 3.6 µM, active compounds read high
[6] = molecular target: Nuclear receptor subfamily 5 group A member 2 (Homo sapiens) (UniProt O00482); assay: LRH-1 (NR5A2) inverse agonists, retest, confirmation, cell-based, luminescence (AID 651613; in the data active means inhibition above about 42%;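 further: HEK293T cells co-transfected with LRH-1 and StAR promoter luciferase reporter; 0% = vehicle wells and 100% = parental cells lacking receptor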); conditions: cell-based LRH-1 luciferase reporter, inverse agonism; at 3.6 µM; active compounds read high
[7] = molecular target: Steroidogenic factor 1 (Homo sapiens) (UniProt Q13285); assay: SF1 (NR5A1) inverse agonists, counter-screen for LRH-1 inverse agonist project, cell-based, luminescence, high throughput (AID 651614; in the data active means inhibition above about 44%;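 further: cells cotransfected with StAR promoter reporter and SF1 expression vector; 0% = vehicle on cells with receptor and 100% = vehicle on cells lacking receptor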); conditions: cell-based SF1 luciferase reporter, at 3.6 µM, active compounds read high
[8] = VP16 transactivation reporter inhibitors, counter-screen for LRH-1 inverse agonist project, cell-based, luminescence, high throughput (AID 651615); conditions: Gal4-VP16 luciferase reporter cells, at 3.6 µM, active compounds read high

Measured: inhibition

Chain of Nuclear receptor coactivator 1 (Homo sapiens) (Q15788 whole entry, looked up, the tested form may be a part): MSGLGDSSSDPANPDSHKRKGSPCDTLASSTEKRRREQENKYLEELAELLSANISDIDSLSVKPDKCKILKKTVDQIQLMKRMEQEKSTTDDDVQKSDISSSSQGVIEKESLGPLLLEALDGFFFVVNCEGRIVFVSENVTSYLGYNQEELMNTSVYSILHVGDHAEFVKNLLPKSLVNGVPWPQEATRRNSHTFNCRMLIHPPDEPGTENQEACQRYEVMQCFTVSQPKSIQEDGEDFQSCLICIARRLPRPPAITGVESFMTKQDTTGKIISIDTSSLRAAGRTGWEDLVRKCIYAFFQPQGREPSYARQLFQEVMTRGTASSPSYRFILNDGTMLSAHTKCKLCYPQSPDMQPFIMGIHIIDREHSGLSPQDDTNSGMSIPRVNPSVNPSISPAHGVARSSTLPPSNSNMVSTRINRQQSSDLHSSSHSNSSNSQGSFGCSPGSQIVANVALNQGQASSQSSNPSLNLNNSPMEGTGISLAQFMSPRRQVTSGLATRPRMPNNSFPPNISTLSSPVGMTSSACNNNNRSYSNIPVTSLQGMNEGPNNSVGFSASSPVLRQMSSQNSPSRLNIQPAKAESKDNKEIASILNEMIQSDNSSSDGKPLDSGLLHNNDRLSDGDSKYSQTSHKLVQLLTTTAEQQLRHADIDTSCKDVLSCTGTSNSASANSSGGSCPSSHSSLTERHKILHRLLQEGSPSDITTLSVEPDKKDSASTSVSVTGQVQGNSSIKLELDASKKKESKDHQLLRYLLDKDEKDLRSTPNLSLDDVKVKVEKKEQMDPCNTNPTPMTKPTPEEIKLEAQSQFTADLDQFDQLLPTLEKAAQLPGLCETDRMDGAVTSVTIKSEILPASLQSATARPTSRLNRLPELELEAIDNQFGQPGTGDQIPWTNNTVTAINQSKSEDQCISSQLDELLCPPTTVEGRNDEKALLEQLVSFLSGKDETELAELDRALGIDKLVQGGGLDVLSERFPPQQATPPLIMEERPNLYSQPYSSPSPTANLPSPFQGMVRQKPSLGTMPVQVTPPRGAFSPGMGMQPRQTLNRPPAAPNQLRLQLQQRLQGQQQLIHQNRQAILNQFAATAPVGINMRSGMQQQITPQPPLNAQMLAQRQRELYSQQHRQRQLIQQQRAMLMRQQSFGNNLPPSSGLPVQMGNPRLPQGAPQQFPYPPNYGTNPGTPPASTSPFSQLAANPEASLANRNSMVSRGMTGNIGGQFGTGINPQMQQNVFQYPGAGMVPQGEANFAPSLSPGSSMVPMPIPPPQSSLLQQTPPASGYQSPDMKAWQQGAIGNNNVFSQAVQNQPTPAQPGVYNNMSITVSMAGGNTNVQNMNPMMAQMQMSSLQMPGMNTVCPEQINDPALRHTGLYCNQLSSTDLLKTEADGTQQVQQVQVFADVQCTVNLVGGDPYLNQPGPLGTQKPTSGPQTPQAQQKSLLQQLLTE
Chain of Nuclear receptor subfamily 5 group A member 2 (Homo sapiens) (O00482 whole entry, looked up): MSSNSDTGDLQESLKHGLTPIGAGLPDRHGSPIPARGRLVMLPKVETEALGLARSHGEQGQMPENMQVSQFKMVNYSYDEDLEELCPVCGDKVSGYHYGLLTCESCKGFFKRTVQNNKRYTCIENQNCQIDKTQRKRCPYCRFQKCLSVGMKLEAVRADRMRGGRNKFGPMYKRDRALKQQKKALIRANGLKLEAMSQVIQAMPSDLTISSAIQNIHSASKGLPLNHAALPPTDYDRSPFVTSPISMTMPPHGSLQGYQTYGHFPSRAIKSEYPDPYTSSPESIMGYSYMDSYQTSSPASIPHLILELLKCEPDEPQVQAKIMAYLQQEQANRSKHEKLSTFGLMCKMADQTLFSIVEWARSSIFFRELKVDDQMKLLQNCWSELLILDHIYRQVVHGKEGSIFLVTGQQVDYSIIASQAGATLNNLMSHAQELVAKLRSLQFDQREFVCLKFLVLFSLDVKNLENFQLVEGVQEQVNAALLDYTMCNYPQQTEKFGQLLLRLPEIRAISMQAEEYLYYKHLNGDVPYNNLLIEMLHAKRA
Chain of Steroidogenic factor 1 (Homo sapiens) (Q13285 whole entry, looked up, the tested form may be a part): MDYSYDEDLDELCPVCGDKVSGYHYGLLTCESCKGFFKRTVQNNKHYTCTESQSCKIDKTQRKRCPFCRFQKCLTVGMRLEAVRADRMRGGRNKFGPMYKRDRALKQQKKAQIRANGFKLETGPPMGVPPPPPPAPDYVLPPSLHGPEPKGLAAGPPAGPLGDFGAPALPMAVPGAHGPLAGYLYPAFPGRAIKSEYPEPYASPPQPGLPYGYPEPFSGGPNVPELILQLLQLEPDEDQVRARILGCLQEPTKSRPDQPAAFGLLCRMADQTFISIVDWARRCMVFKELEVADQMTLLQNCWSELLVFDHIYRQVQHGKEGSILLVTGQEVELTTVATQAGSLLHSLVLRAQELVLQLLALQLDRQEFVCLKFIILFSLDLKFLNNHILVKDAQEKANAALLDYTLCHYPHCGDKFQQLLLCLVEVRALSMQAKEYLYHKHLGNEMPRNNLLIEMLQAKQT
Chain of Nuclear receptor coactivator 3 (Homo sapiens) (Q9Y6Q9 whole entry, looked up, the tested form may be a part): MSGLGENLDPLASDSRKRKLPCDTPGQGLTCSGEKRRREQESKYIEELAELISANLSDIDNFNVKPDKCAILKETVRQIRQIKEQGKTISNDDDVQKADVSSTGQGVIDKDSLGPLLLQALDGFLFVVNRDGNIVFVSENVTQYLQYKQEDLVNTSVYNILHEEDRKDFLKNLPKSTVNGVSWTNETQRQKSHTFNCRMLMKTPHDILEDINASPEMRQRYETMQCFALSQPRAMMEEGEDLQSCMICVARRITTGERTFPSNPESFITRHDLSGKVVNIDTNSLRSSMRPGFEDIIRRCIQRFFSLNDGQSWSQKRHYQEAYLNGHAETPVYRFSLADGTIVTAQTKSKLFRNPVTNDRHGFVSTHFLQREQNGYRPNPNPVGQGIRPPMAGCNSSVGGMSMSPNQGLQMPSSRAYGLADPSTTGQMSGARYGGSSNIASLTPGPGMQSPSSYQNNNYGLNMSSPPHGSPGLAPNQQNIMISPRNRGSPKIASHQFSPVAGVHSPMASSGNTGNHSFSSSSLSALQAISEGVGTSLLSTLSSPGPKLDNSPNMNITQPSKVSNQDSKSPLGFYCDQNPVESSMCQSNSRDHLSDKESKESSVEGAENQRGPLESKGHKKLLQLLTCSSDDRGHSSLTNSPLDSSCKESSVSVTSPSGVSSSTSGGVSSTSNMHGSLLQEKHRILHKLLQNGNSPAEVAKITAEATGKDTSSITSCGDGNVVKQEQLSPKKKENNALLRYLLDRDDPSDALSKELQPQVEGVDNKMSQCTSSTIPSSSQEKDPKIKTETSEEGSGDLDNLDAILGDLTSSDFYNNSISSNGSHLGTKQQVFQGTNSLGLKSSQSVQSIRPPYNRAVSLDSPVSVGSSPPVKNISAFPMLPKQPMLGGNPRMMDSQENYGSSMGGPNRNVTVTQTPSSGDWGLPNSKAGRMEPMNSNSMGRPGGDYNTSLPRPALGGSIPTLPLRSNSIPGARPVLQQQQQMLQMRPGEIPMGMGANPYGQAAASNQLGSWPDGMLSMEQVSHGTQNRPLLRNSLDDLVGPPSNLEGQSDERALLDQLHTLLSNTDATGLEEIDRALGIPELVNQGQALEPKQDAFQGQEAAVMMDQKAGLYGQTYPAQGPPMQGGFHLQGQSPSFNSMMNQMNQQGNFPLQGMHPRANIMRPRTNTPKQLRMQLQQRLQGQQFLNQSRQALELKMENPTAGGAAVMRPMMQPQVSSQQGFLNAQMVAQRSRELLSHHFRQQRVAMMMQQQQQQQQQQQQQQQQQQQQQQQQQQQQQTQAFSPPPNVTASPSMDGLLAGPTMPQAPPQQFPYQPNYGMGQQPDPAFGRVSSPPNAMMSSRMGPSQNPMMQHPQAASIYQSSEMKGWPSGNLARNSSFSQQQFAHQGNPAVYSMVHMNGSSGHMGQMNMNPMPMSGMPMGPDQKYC

O=C(Nc1ccc(S(=O)(=O)N2CCCC2)cc1)c1ccc(CN2CCc3ccccc3C2)cc1
active: [2] 56.4% | [4] 56.9% | [5] 51.4% | [6] 74.5% | [7] 75.2% | [8] 68.7%
inactive: [1] 28.1% | [3] 8.79%

COC(=O)C12OCC34C(CC5C(C)=C(O)C(=O)CC5(C)C3C(O)C1O)OC(=O)C(OC(=O)C=C(C)C)C24 (configuration not stated)
active: [1] 97.3% | [2] 96.7% | [3] 95.2% | [4] 96.3% | [5] 96.9% | [6] 110% | [7] 98.5% | [8] 97.6%

O=C(O)C1CCCN1c1nc(-c2ccc(Cl)c(Cl)c2)cc(C(F)(F)F)n1 (configuration not stated)
active: [1] 53.8% | [2] 74.4% | [3] 48.3% | [4] 72.8% | [5] 74.5% | [6] 97.4% | [7] 91.4% | [8] 78.2%

CC(=NNC(=S)Nc1cccc(Cl)c1)c1ccccn1
active: [1] 71% | [2] 66.5% | [4] 65.1% | [5] 76.5% | [6] 90.8% | [7] 91.1% | [8] 75.7%
inactive: [3] 44.7%

c1cc(CNc2ccc3c(c2)OCCO3)ccn1
inactive: [1] -1.65% | [2] -11.2% | [3] -6.52% | [4] -0.58% | [5] 10% | [6] 2.45% | [7] 14.8% | [8] -8.35%

O=C(NCc1ccco1)c1cccc(NC(=O)c2ccccc2)c1
inactive: [1] 23.4% | [3] 33.7%
active: [2] 52.9% | [4] 53.1% | [5] 58.8% | [6] 65.6% | [7] 66% | [8] 69.5%

COc1ccc2cc3cc(C(=O)Nc4cc(OC)c(OC)c(OC)c4)oc3nc2c1
active: [2] 33.5% | [4] 46.1% | [5] 71% | [6] 55.1% | [7] 74.7% | [8] 56.5%
inactive: [1] 37.1% | [3] 9.93%

N=c1c2c(n(Cc3ccc(F)cc3)c3c1CCC3)CCC2
active: [2] 42.9% | [4] 43.6% | [5] 41.6% | [6] 80.3% | [7] 69% | [8] 69.2%
inactive: [1] 25.9% | [3] 17.8%

CCCCCCCn1c2c(c(=N)c3c1CCC3)CCCC2
active: [1] 70.2% | [2] 81.8% | [3] 56.2% | [4] 83.4% | [5] 79.3% | [6] 110% | [7] 95.8% | [8] 98.2%

C#CC[N+](C)(C)CCCCCCCCCCCC
active: [2] 45.9% | [4] 36.6% | [5] 29.7% | [6] 64.7% | [7] 65.8% | [8] 59.8%
inactive: [1] 29.2% | [3] 33.4%

COc1ccc(C(=O)Nc2nnc(Cc3cccs3)s2)cc1OC
inactive: [1] 19% | [3] -3.67%
active: [2] 54.2% | [4] 52.5% | [5] 51.5% | [6] 70.7% | [7] 66.1% | [8] 72.3%

NC1=C(Cl)C(=O)c2ccc(S(N)(=O)=O)cc2C1=O
active: [1] 97.5% | [2] 93.7% | [3] 82% | [4] 92.8% | [5] 89.7% | [6] 106% | [7] 94% | [8] 95.8%

CC[C@@H]1CCC[C@@H](O)[C@@H](C)C(=O)O[C@H](C)[C@@H](C)C/C=C(C)/C(OC)=C\C(=O)N(C)C([C@@H](C)CC)C(=O)N(C)[C@@H](C(C)C)C(=O)N(C)[C@@H](COC)C(=O)N2CCC[C@H]2C(=O)N(C)[C@@H](C(C)C)C(=O)N2CCC[C@H]2C(=O)O1 (some centres not stated) ([NMeξIle][NMeV][NMeS](Me)P[NMeV]P; linker N-C via X1)
active: [1] 79.9% | [2] 86.5% | [3] 57.1% | [4] 87.5% | [5] 83% | [6] 104% | [7] 94.8% | [8] 93.1%

COc1ccc(C(=O)Nc2cnn(Cc3ccc(Cl)cc3)c2)cc1OC
inactive: [1] 26.3% | [3] 23.3%
active: [2] 52.7% | [4] 51% | [5] 45% | [6] 51.8% | [7] 64% | [8] 63.1%

CCc1ccccc1Nc1nn2c(=O)c3ccc(C(=O)NCc4ccccn4)cc3nc2s1
inactive: [1] 33.3% | [3] 42%
active: [2] 61.3% | [4] 59.9% | [5] 57.3% | [6] 67.3% | [7] 76% | [8] 72%

O=[N+]([O-])c1cc(CN2CCN(c3ccccc3)CC2)c(O)c2ncccc12
inactive: [3] 9.05%
active: [1] 48.3% | [2] 56.4% | [4] 50.8% | [5] 59.3% | [6] 90.1% | [7] 85.7% | [8] 73.4%

CC1(C)CC(N2CCN(Cc3ccccc3)CC2)=CC(=[N+]2CCCCC2)C1
inactive: [1] 30.2% | [3] -6.45%
active: [2] 50.7% | [4] 40.7% | [5] 59.8% | [6] 88.3% | [7] 86.3% | [8] 74%

Nc1nc2c(nnn2C2CC(O)C(CO)O2)c(=O)[nH]1 (configuration not stated)
active: [1] 78.7% | [5] 51.8% | [6] 53.9% | [7] 44.1%
inactive: [2] 13.7% | [3] 13.6% | [4] 3.11% | [8] 9.15%

COc1ccc(/C=C/c2cc(-c3ccc(C)cc3)o[n+]2C)cc1
active: [1] 65.6% | [2] 74.6% | [3] 56.2% | [4] 71.5% | [5] 62.3% | [6] 98.9% | [7] 89.8% | [8] 83.6%

Cc1cc(/C=N/n2cnnc2)c(C)n1-c1ccc(OCc2ccc(Cl)cc2Cl)cc1
inactive: [1] 19.7% | [3] 8.2%
active: [2] 43.4% | [4] 37.6% | [5] 36.5% | [6] 67% | [7] 68.7% | [8] 62.3%

CC1(C)CC(N2CCCC2)=CC(=[N+]2CCCCCC2)C1
inactive: [1] 23% | [3] -16.2% | [5] 0.24%
active: [2] 49.5% | [4] 52.1% | [6] 95% | [7] 61.3% | [8] 60.9%

CC[C@H]1CN2CCc3cc(OC)c(OC)cc3C2C[C@@H]1C[C@H]1NCCc2cc(OC)c(OC)cc21 (some centres not stated)
active: [1] 97.5% | [2] 96% | [3] 91.5% | [4] 94.6% | [5] 95.7% | [6] 110% | [7] 98% | [8] 97.2%

CC1(C)CC(N2CCN(c3ccccc3)CC2)=CC(=[N+]2CCCC2)C1
active: [2] 37.6% | [4] 33.1% | [5] 30% | [6] 73.2% | [7] 66.5% | [8] 63.7%
inactive: [1] 23.8% | [3] 2.88%

CN(C)c1ccc(/C=C/c2ccc3c4ccccc4ccc3[n+]2-c2ccccc2)cc1
active: [1] 70.9% | [2] 82.3% | [3] 50.2% | [4] 79.4% | [5] 71.9% | [6] 104% | [7] 92.5% | [8] 83%

COc1ccc(C=C2CS(=O)(=O)CC(=Cc3ccc(OC)cc3)C2=O)cc1
inactive: [1] 29.7% | [3] -73.9%
active: [2] 46.8% | [4] 55.9% | [5] 43.9% | [6] 83% | [7] 83.7% | [8] 80.1%

COc1cccc(/C=N/Nc2ncnc3scc(-c4ccccc4)c23)c1O
active: [1] 83.3% | [2] 70.3% | [3] 76.8% | [4] 65.2% | [5] 89.1% | [6] 103% | [7] 89.4% | [8] 65.1%

COc1cc(C2c3cc4c(cc3C(OC3OC5COC(c6cccs6)OC5C(O)C3O)C3COC(=O)C23)OCO4)cc(OC)c1O (configuration not stated)
inactive: [2] -8.11% | [3] 26% | [4] -26.7% | [8] -36.1%
active: [1] 72.2% | [5] 73.9% | [6] 82.6% | [7] 54.5%

COc1cccc(/C=N/Nc2ncnc3c2ncn3Cc2ccccc2)c1O
active: [1] 58.9% | [2] 31% | [3] 48% | [4] 28.4% | [5] 84.4% | [6] 99.4% | [7] 86.1% | [8] 78.3%

CCOc1ccc(-n2c(-c3ccc(OC)cc3)c[n+]3c2CCCCC3)cc1
inactive: [3] 36.2%
active: [1] 46.6% | [2] 67.5% | [4] 63.9% | [5] 52.9% | [6] 109% | [7] 83.9% | [8] 90.3%

COC1C=CC=C(C)C(=O)NC2=CC(=O)C(N)=C(CC(C)CC(OC)C(O)C(C)C=C(C)C1OC(N)=O)C2=O (configuration not stated)
active: [1] 78.9% | [2] 81.6% | [4] 82.3% | [5] 73.2% | [6] 93.7% | [7] 85.5% | [8] 85.7%
inactive: [3] 18.4%

CN1OC[C@@H]2CN[C@H](c3ccc(-c4cc5ccccc5o4)cc3)C[C@@H]21
active: [1] 83.3% | [2] 76.8% | [3] 68.6% | [4] 68.7% | [5] 78.3% | [6] 62.2% | [7] 79.8% | [8] 65.2%

CCn1c(C)cc(C(=O)COC(=O)c2ccccc2[N+](=O)[O-])c1C
active: [1] 92.9% | [2] 90.4% | [3] 86.8% | [4] 86.1% | [5] 83.5% | [6] 83.8% | [7] 83.6% | [8] 81.4%

CN(C)CCOc1ccc2c(c1)C(=O)C(=Cc1ncc([N+](=O)[O-])n1C)C2
inactive: [3] 43%
active: [1] 54.2% | [2] 35.2% | [4] 27% | [5] 68.6% | [6] 88.4% | [7] 73.7% | [8] 51.6%

CCN(CC)c1ccc(C(NC(=O)C(C)C)c2ccc3cccnc3c2O)cc1 (configuration not stated)
active: [1] 55.9% | [2] 56% | [3] 78.3% | [4] 66.5% | [5] 86.3% | [6] 103% | [7] 90% | [8] 84.9%
